Most compounds without a hit are left out; they make up all but 4% or so of the library.
MITF act – increases MITF-driven TRPM1 promoter luciferase signal. SK-MEL-5 TRPM1-promoter luciferase, 24 h; % of positive control, neutral wells = 0. activation, % at 12.5 µM. hit rate 0.75% among 300,000. AID 588334;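 active = mean activation of at least 80% with every replicate also reaching 80%; inconclusive = mean reaches 80% but some replicate falls short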
PAX8 inh HTS – lowers PAX8-driven luciferase in RMG-I cells; AID 652154; inhibition, % at 12.6 µM; hit rate 1.2% among 360,000; RMG-I TPO-luciferase reporter, SteadyGlo, 24 h;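 active = mean replicate inhibition at least 60% with every replicate also reaching 60%; inconclusive = only one of the two criteria is met; inactive = mean below 60% and not all replicates reaching 60%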;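 also: luciferase light reporting Pax8 driven TPO promoter activity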
TRPM1 prom inh – MITF TRPM1 promoter inhibition in SK-MEL-5 cells. hit rate 0.83% among 330,000. inhibition, % at 12.5 µM. AID 488899. SK-MEL-5 TRPM1 promoter luciferase, 24 h;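 active = mean inhibition across replicates of 60% or more, whatever share of single replicates reaches that level; inconclusive = some that reach 60%, reason not given; inactive = mean inhibition across replicates below 60%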
esBAF inh – inhibitors of esBAF chromatin remodeling in mouse ES cells; AID 602393; reporter increase, % at 12.5 µM; Bmi1-luciferase knock-in reporter, 24 h; 100% = twice the neutral-well signal; hit rate 2% among 350,000; in the data active = activation above about 40%; inconclusive = no clear call, values can overlap the other calls;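 also: a rise in the Bmi1 reporter signal indicates esBAF inhibition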
EWS-Fli block – EWS/Fli transcriptional activity inhibition; A673 NR0B1-luciferase reporter, viability-normalised; inhibition, % at 12.6 µM; hit rate 0.67% among 350,000; AID 651661;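 active = mean inhibition of at least 50% after viability correction, with every replicate also passing that limit; inconclusive = mean reaches 50% but only one of two replicates passes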;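 also: firefly luciferase signal divided by Alamar Blue viability fluorescence both relative to DMSO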
Wnt act – activators of Wnt/beta-catenin signaling | hit rate 1.2% among 300,000 | activation, % at 9.35 µM | Wnt/beta-catenin reporter cell assay, activator, plate reader; in the data active = activation above about 30%, passing the limit was not always enough; inconclusive = no clear call, values can overlap the other calls
DNA binder FP – small molecule DNA binding by fluorescence polarization | hit rate 2% among 640 | AC35, µM (doses to about 68 µM) | shares compounds with EWS-Fli block | salmon sperm DNA acridine orange fluorescence polarization;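 active = fitted curve reaches a 35% signal fall AC35 below twice the sample's top valid tested dose, actives reach about 48 µM in these data; inactive = the rest, including activity in the rising direction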;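 also: lower polarization ratio signals compound binding to DNA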
Numbers stand for hits; . = inactive; ? = inconclusive; / = no result shown.

SMILES | MITF act | PAX8 inh HTS | TRPM1 prom inh | esBAF inh | EWS-Fli block | Wnt act | DNA binder FP
COC(=O)C1=C(C)N(Cc2cccc(C(F)(F)F)c2)C(=NCc2ccc(OC)cc2)NC1c1cccc(F)c1 (stereo not drawn) | / | 98.7 | / | / | 50.3 | . | .
COc1ccc(S(=O)(=O)N2CCCCC2c2cc(C(=O)Nc3ccc4c(c3)OCO4)no2)cc1 (stereo not drawn) | / | . | / | . | . | . | /
C[C@H]1CN([C@@H](C)CO)C(=O)Cc2cc(NC(=O)CCCCCC(=O)Nc3ccccc3N)ccc2O[C@H]1CN(C)Cc1ccc(C(F)(F)F)cc1 | / | . | / | . | 56 | / | .
CCCCCCCCCCCCCCCCCCNc1ccn(C2OC(COP(=O)(O)OCC3OC(n4cc(F)c(=O)[nH]c4=O)CC3O)C(O)C2O)c(=O)n1 (stereo not drawn) | . | . | . | / | 61 | . | .
CO[C@H]1CN(C)C(=O)c2ccc(NC(=O)c3cccc(F)c3)cc2OC[C@H](C)N(C)C[C@@H]1C | / | . | / | / | / | / | /
COC(=O)c1ccccc1-c1c2ccc(=N)cc-2oc2cc(N)ccc12 | . | 96.0 | . | . | 85.5 | . | <0.03µM
CCC(=O)N(C)C[C@@H]1Oc2cc(C#Cc3ccncc3)ccc2S(=O)(=O)N([C@H](C)CO)C[C@H]1C | / | / | / | . | . | / | /
C[C@H](CO)N1C[C@H](C)[C@H](CN(C)C(=O)Nc2ccc(F)cc2)Oc2c(NC(=O)c3nc4ccccc4s3)cccc2C1=O | / | / | / | . | . | / | /
C[C@H](CO)N1C[C@H](C)[C@@H](CN(C)Cc2ccc3c(c2)OCO3)Oc2c(NS(=O)(=O)c3ccc(F)cc3)cccc2C1=O | / | . | / | . | . | / | /
C[C@H](CO)N1C[C@H](C)[C@H](CN(C)Cc2ccc(Oc3ccccc3)cc2)Oc2ccc(NC(=O)CCCCCC(=O)Nc3ccccc3N)cc2CC1=O | / | . | / | . | 61 | / | .
COc1ccc(NC(=O)N2CCCCN3[C@@H](CO)[C@H](c4ccc(C5=CCCCC5)cc4)[C@@H]3C2)cc1 | / | . | / | . | 71.3 | / | .
Cc1cc(C(=O)NNC(=O)c2ccc(S(=O)(=O)N(C)C)cc2)c(C)o1 | . | . | . | . | 74 | . | .
Cc1ccc(Nc2ncnc3nc[nH]c23)cc1Cl | / | . | / | . | . | . | /
COc1ccc2oc(-c3ccccc3)cc(=O)c2c1 | / | / | / | . | 60.3 | . | .
CCOc1cc(/C=N/Nc2cc(C)nc(-n3nc(C)cc3C)n2)ccc1O | . | . | ? | . | 53 | . | .
COc1cc2c(cc1OC)C(C)N(C(=O)c1cc(Cl)nc(Cl)c1)CC2 (stereo not drawn) | . | . | . | . | 56.1 | . | .
COc1ccc(CN(C)C[C@H]2Oc3ccc(NC(=O)Cc4ccccc4)cc3CC(=O)N([C@H](C)CO)C[C@H]2C)cc1 | / | . | / | . | / | / | /
COc1ccc(/C=C(/C(=O)c2cccs2)N2C=CC=CC2=C(C#N)C#N)cc1 | . | . | . | / | 79 | . | .
C[C@@H]1CN([C@@H](C)CO)C(=O)c2cccc(NC(=O)CCCCCC(=O)Nc3ccccc3N)c2O[C@@H]1CN(C)Cc1ccc(Oc2ccccc2)cc1 | / | . | / | / | 53 | / | .
O=C(Nc1nc2ccccc2[nH]1)c1ccccc1 | . | / | . | / | / | / | /
COC(=O)C(CC#Cc1ccc2c(c1)[C@]1(C(=O)N2)[C@H](c2ccc(O)cc2)N2[C@H](c3ccccc3)[C@H](c3ccccc3)OC(=O)[C@H]2[C@@H]1C(=O)N1CCc2cc(OC)c(OC)cc2C1)C(=O)OC | / | . | / | / | . | / | /
COCC(=O)Nc1ccc2c(c1)C(=O)N(C)[C@@H]1CC[C@@H](CC(=O)Nc3cn(C)nc3C)O[C@H]1CO2 | / | . | / | . | . | / | /
CCN1C/C(=C/c2ccc(OC)c(O)c2)C(=O)/C(=C/c2ccc(OC)c(O)c2)C1 | . | . | . | / | 53.3 | . | .
C[C@H]1CN([C@@H](C)CO)C(=O)c2cc(C#CC3CCCCC3)cnc2O[C@H]1CN(C)S(=O)(=O)c1ccc(F)cc1 | / | / | / | . | . | / | /
C[C@H]1CN([C@@H](C)CO)C(=O)c2cc(NC(=O)Nc3cccc4ccccc34)ccc2O[C@H]1CN(C)Cc1ccc(C(=O)Nc2ccccc2N)cc1 | / | / | / | . | . | / | /
SMILES | MITF act | PAX8 inh HTS | TRPM1 prom inh | esBAF inh | EWS-Fli block | Wnt act | DNA binder FP
CCc1ccc(Cn2ncc3c(C(=O)O)cc(C)nc32)cc1 | . | . | . | . | 75.4 | . | .
COC(=O)C[C@@H]1CC[C@@H]2[C@H](COc3ccc(NC(=O)c4ccc(C(F)(F)F)cc4)cc3C(=O)N2C)O1 | / | . | / | . | 78 | / | .
C[C@H]1CN([C@@H](C)CO)C(=O)Cc2cc(NC(=O)CCCCCC(=O)Nc3ccccc3N)ccc2O[C@H]1CN(C)Cc1ccc(Oc2ccccc2)cc1 | / | . | / | . | 60 | / | .
CCCCCCCCCCCCCCCCn1cc[n+](C)c1 | . | 99 | 70 | / | 73 | . | .
COc1ccc(C#Cc2ccc3c(c2)O[C@@H](CN(C)C(C)=O)[C@@H](C)CN([C@H](C)CO)S3(=O)=O)cc1 | / | / | / | . | . | / | /
O=C(Nc1cccc(Cl)c1)N[C@@H]1CC[C@@H](CCNC(=O)C2CCCCC2)O[C@@H]1CO | / | . | / | . | . | / | /
CN(C)Cc1c(O)ccc2c1O/C(=C\C=C\c1ccccc1)C2=O | . | 77.0 | 93.0 | . | 75.2 | . | .
O=C(C[C@@H]1CC[C@H]2[C@@H](COC[C@H](O)CN2Cc2nccs2)O1)NCc1ccc(Oc2ccccc2)cc1 | / | / | / | . | / | / | /
CO[C@@H]1CN(C)C(=O)c2ccc(NS(=O)(=O)c3cccc(F)c3)cc2OC[C@H](C)NC[C@@H]1C | / | / | / | . | . | / | /
C[C@@H]1CN([C@H](C)CO)C(=O)c2cc(N(C)C)ccc2O[C@H]1CN(C)Cc1ccc(C(=O)Nc2ccccc2N)cc1 | / | . | / | . | 65.3 | / | .
C[C@H]1CN([C@@H](C)CO)C(=O)c2cc(C#Cc3cccnc3)cnc2O[C@H]1CN(C)C(=O)CN(C)C | / | . | / | . | . | / | /
C[C@@H]1CN([C@@H](C)CO)C(=O)c2cc(N(C)C)ccc2O[C@H]1CN(C)Cc1ccc(C(=O)Nc2ccccc2N)cc1 | / | . | / | . | 63.3 | / | .
CCc1ccc(/C=C2\SC(=S)N(CCCC(=O)Nc3cc(C)on3)C2=O)cc1 | / | . | / | . | 83.4 | . | .
O=C(Nc1ccccc1F)N1CC(=O)N2[C@@H](CO)[C@H](c3ccc(C#Cc4ccccc4)cc3)[C@@H]2C1 | / | . | / | / | . | / | /
COCC#Cc1cnc2c(c1)C(=O)N([C@@H](C)CO)C[C@@H](C)[C@@H](CN(C)C(=O)Nc1cc(F)ccc1F)O2 | / | . | / | . | . | / | /
C[C@H]1CN([C@@H](C)CO)S(=O)(=O)c2ccc(C#CC(C)(C)O)cc2O[C@@H]1CN(C)Cc1ccc(-c2ccccc2)cc1 | / | / | / | . | 68 | / | .
C[C@@H]1CN([C@@H](C)CO)S(=O)(=O)c2ccc(C#CCN(C)C)cc2O[C@@H]1CN(C)Cc1ccncc1 | / | . | / | . | 53 | / | .

Bioassay records as filed in PubChem BioAssay.
